Laboratory results: PubChem BioAssay AID720504 (National Center for Advancing Translational Sciences (NCATS), 2013)
The whole screen tested about 360,000 compounds, of which about 10,000 (2.8%) were called active. About 4% were inconclusive and are not listed. Only a selection was taken, and actives are over-represented in it overall. A number with no mark means an inactive call. Calls come from the whole dose curve; as a rule, active = well fitted inhibition curve with a large enough effect; inconclusive = small, poorly fitted or top-dose-only effect; inactive = flat fitted curve, though single readings scatter.

Molecular target: Serine/threonine-protein kinase PLK1 (Homo sapiens) (UniProt P53350)
Sequence (P53350 whole entry, looked up, the tested form may be a part): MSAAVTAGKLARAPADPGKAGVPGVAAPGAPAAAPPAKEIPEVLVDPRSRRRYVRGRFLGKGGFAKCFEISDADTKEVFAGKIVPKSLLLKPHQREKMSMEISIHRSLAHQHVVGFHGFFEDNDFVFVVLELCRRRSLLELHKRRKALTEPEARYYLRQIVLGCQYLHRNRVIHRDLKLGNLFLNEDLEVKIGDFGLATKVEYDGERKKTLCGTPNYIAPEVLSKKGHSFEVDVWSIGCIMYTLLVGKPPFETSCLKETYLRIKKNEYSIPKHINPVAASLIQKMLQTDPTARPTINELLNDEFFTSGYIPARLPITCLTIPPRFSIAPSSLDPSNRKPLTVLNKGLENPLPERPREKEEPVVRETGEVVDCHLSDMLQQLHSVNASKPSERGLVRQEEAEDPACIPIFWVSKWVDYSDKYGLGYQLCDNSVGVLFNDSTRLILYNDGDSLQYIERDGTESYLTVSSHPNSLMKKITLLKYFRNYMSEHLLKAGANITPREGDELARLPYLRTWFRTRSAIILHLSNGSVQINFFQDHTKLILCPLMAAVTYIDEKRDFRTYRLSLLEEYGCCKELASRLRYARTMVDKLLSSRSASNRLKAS
Assay: qHTS for Inhibitors of PLK1-PDB (polo-like kinase 1 - polo-box domain): Primary Screen; note: nearly all actives have a fitted effect of over 65% in size; for max response, negative = inhibition: series mostly up to about 57 µM
Conditions: Plk1 PBD binding of FITC phosphopeptide, fluorescence polarization
% is set by controls: 0 for no effect and ±100 for the full control effect; potency is the fitted concentration of half-maximal effect.

Structure (SMILES)	max response, negative = inhibition [%]	Potency
COc1ccccc1N1CC(C(=O)Nc2nnc(SCC(=O)NCC3CCCO3)s2)CC1=O (configuration not stated)	-29	–
C[C@@H]1CN([C@H](C)CO)C(=O)c2cc(Br)cnc2O[C@@H]1CN(C)Cc1cncnc1	-13.8	–
COC(=O)c1ccc2nc(-c3ccc(F)cc3)c(Cc3ccc(C)cc3)n2c1	1.02	–
O=C(c1cc(-c2ccc(Cl)cc2)on1)N1CCN(c2ccccc2)CC1	-5.98	–
CN(Cc1ccccc1F)C(=O)C(Cc1ccccc1)NC(=O)c1ccccc1 (configuration not stated)	-7.43	–
O=C1CCNCCN1[C@H](CO)Cc1ccccc1	-3.76	–
c1cc(-c2ccc3[nH]ccc3c2)n2ccnc2c1	-9	–
C[C@@H]1CC2=C(C(=O)OC(C)(C)O2)[C@@H](C2CC2)O1	-2.71	–
Cc1cccc(C)c1NC(=O)CN1CCN(c2ccc(F)cc2)CC1	-2.75	–
O=C(Nc1nccs1)C1CCCN1S(=O)(=O)c1cccc2cccnc12 (configuration not stated)	–	26.7 µM (active)
COc1ccc(NC(=O)Nc2ccc3c(c2)C(=O)N([C@H](C)CO)C[C@H](C)[C@@H](CN(C)C(=O)Nc2ccc4c(c2)OCO4)O3)cc1	–	23.8 µM (active)
O=C(Nc1ccc(F)cc1)C(CCc1ccccc1)N1CCN(CC(=O)N2CCCC2)CC1 (configuration not stated)	-3.84	–
CC1(C(=O)NCc2ccc3c(c2)OCO3)CCN1C(=O)Cc1cccc2ccccc12 (configuration not stated)	-5.76	–
CC1(C(=O)NS(=O)(=O)c2cccc(OC(F)F)c2)CCN1C(=O)C1CC1 (configuration not stated)	3.22	–
COc1ccc(C(=O)NCC2CCCO2)cc1S(=O)(=O)NCc1ccc(Cl)cc1 (configuration not stated)	-11.7	–
Cc1cccc(C)c1NC(=O)CSc1nc2c([nH]1)c(=O)n(C)c(=O)n2C	-5.89	–
O=C(COC(=O)c1ccc(S(=O)(=O)N2CCCCCC2)cc1)Nc1ccccc1C(F)(F)F	-1.71	–
O=C(Nc1ccc(Cl)c(C(F)(F)F)c1)C1Cc2c(-c3ccccc3Oc3ccccc3)ccnc2O1 (configuration not stated)	-6	–
CN1CCN(C(=O)c2ccc(-c3cc4nc(NCc5cccnc5)n(C)c(=O)c4s3)cc2)CC1	-24.5	–
C=CCn1c2c(c3ccccc31)CCC2	-9.68	–
O=C1Nc2ccccc2-n2nnnc2C1N1CCN(c2cccc(C(F)(F)F)n2)CC1 (configuration not stated)	-6.8	–

Structure (SMILES)	max response, negative = inhibition [%]	Potency
CC(C)N1CCc2c(sc(NC(=O)Cc3ccccc3)c2C#N)C1	-26	–
CCCC(=O)N1CCC1(C)C(=O)NS(=O)(=O)c1ccc(Cl)cc1 (configuration not stated)	-0.638	–
C[C@@H]1CCCCO[C@H](CN(C)Cc2ccccc2)[C@@H](C)CN([C@H](C)CO)C(=O)c2cc(NS(=O)(=O)c3ccc(Cl)cc3)ccc2O1	-7.57	–
S=c1ccc2ccccc2[nH]1	–	10.6 µM (active)
Cc1ccc(CS(=O)(=O)c2ncc(Cl)c(C(=O)Nc3nnc(C)s3)n2)cc1	-16.3	–
Cn1c(=O)[nH]c(=O)c2c1[nH]c(=S)n2Cc1ccccc1	–	23.8 µM (active)
O=C(O)CC1=C(Nc2ccccc2)C(=O)N(c2ccccc2)C1c1ccc(Cl)cc1 (configuration not stated)	-11.1	–
CCCCNC(=O)OC1CC2CC1[C@H]1CCCCN1C2=O (some centres not stated)	-1.73	–
CCc1noc(C)c1C(=O)OCC(=O)c1ccc(NC(=O)CC(C)C)cc1	-8.24	–
COc1cc(-c2nnc(NC(=O)CS(=O)(=O)c3ccc(Cl)cc3)o2)cc(OC)c1OC	-18.2	–
O=C(NCCS(=O)(=O)N1CCN(c2ccccc2F)CC1)c1ccc(Br)o1	–	15 µM (active)
Cc1cc(NC(=O)CSc2nnc(-c3ccco3)n2N)no1	-3.98	–
Cc1nn(CC(=O)N2CCCCC2)c(=O)c2nn(-c3ccccc3)c(C)c12	-14.5	–
CN1CCN(c2ccc3c(c2)OC[C@H](Cc2ccccc2)NS3(=O)=O)CC1	0.181	–
C#CCOc1ccc(/C=C2/C(=O)ON=C2C)cc1OCC	–	2.12 µM (active)
Cc1cc(NC(=O)CCC(=O)N(c2cccc(F)c2)C(C(=O)NC2CCCC2)c2ccncc2)no1 (configuration not stated)	-7.93	–
Nc1ccccc1SC(C[N+](=O)[O-])c1ccccc1 (configuration not stated)	–	0.752 µM (active)
COC(=O)c1c(C)c(C)nc(N)c1C#N	-3.28	–
CCc1ccccc1OCC(=O)Nc1ccc2c(c1)OCCO2	-10.4	–
CCOC(=O)c1cnc(SCC(=O)Nc2cccc(OC)c2)nc1N	-5.18	–
O=C(Nc1ccc(F)cc1)c1ccc(S(=O)(=O)NCc2cccnc2)cc1	-1.16	–
